SMILES strings stand for the structures. The campaign covered roughly 310,000 compounds. About 14,000 (4.5%) showed an effect of 50% or more. The effect is printed as a negative number. The sample holds strong results, similar compounds and a random draw of the others, so the mix is not that of the screen.
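Further: peak tail current of the secondary pulse compared with the same well before compound.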

The assay deals with human ether-à-go-go-related gene (hERG) potassium channel (human, UniProt Q12809). Kind of assay: primary screen, population patch clamp on CHO cells stably expressing hERG; higher = less effect of the substance.
human ether-à-go-go-related gene (hERG) potassium channel, sequence (Q12809 whole entry, looked up): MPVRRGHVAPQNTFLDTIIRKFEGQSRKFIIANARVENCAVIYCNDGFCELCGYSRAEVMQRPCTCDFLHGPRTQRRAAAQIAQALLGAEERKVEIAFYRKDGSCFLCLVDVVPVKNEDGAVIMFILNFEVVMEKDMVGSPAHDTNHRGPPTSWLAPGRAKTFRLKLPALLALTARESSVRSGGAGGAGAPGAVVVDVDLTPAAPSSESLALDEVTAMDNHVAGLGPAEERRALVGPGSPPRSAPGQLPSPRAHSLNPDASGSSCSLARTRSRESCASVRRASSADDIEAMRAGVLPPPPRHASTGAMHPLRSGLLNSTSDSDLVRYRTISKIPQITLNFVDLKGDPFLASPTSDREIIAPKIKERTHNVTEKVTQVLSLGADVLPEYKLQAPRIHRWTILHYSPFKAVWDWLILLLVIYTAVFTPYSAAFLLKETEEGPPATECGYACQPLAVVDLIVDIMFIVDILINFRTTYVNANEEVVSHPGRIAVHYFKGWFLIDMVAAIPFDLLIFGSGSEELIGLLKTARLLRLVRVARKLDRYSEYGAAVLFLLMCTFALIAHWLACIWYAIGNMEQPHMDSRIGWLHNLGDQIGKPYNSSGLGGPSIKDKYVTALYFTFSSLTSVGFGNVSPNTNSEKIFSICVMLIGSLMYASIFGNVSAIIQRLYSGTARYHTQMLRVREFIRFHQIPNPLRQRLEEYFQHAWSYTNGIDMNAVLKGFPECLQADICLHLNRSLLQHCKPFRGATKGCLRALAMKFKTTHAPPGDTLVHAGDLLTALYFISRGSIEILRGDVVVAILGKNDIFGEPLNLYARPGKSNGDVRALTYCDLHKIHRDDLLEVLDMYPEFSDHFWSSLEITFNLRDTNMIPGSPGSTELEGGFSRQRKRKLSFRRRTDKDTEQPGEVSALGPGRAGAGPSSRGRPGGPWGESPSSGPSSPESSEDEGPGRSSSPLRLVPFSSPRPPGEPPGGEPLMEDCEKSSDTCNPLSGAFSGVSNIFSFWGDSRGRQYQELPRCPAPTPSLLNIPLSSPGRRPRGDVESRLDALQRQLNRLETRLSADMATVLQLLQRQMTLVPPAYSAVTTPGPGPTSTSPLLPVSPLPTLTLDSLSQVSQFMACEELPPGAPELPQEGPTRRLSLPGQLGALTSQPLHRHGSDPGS
For the compound `O=C(COC(=O)Cn1cnc2ccccc21)Nc1cc(S(=O)(=O)N2CCOCC2)ccc1Cl`, the “hERG current change (%, negative = inhibition) at 10uM” value was found to be -0.439%. The same measure for `Cc1c(OC(C(=O)O)c2ccccc2)ccc2c1oc(=O)c1ccccc12` (stereo not drawn): 17.3%. For `N#C/C(=C/c1ccc2c(c1)OCO2)C(=O)Nc1ccc(O)cc1`, the “hERG current change (%, negative = inhibition) at 10uM” value was -0.516%. The same measure for `Cc1cc(CN(C)C(=O)C2CCC(=O)N(CCc3cccc(F)c3)C2)on1` (stereo not drawn): 9.94%; for `COc1ccc(C(=O)OCC(=O)NCCN2C(=O)CSC2=O)cc1`: -1.03%; for `Cc1cccc(NC(=O)Nc2ccc(S(N)(=O)=O)cc2)c1`: 13.4%.

For `COC(=O)c1c(S(=O)(=O)NCc2ccccc2)sc(C(=O)O)c1C`, the “hERG current change (%, negative = inhibition) at 10uM” value was determined as 6.81%. Next, `O=C(NCCc1ccc(C(F)(F)F)cc1)C1CC(=O)N(c2ccc3c(c2)OCCO3)C1` (stereo not drawn): -2.97%; `COc1ccc(NC(=O)C2C3C=CC4(O3)C2C(=O)N(CCN2CCCCC2C)C4C(=O)NC2CCCC(C)C2C)cc1` (stereo not drawn): -22.4%. Next, `Cc1ccccc1OCCC(=O)OCC(=O)NCCc1ccccc1`: -0.876%; `CCNc1nc(NCC)nc(Oc2ccc(C(=O)OC)cc2)n1`: -5.78%. The same measure for `COCCCNC(=O)CN(C1CCCCC1)S(=O)(=O)c1ccc(C)cc1`: -0.742%. `Cc1c(OCC(=O)NC2CCN(Cc3ccccc3)CC2)ccc2c3c(c(=O)oc12)CCC3`: the “hERG current change (%, negative = inhibition) at 10uM” value is given as -47.7%. On to `CC1CCN(C(=O)COc2ccc(S(=O)(=O)N3CCOCC3)cc2)CC1`, for which the “hERG current change (%, negative = inhibition) at 10uM” value is reported as -1.39%. The same measure for `O=C(COc1ccc(F)cc1)NCC1(N2CCOCC2)CCCCC1`: -27.9%. As to `CCCC(=O)N1CCN(c2ccc(NC(=S)NC(=O)c3cccc(C)c3)cc2)CC1`, the “hERG current change (%, negative = inhibition) at 10uM” value is -18.3%.

Regarding `O=C(CSc1nnc(-c2cccnc2)o1)N1CCCCC1`, the “hERG current change (%, negative = inhibition) at 10uM” value is recorded as 9.4%. In the case of `Cc1ccc(S(=O)(=O)N(CC(=O)Nc2ccccc2C(=O)O)c2ccc(Cl)cc2)cc1`, the “hERG current change (%, negative = inhibition) at 10uM” value stood at 13.6%. As for `COc1ccc(CC2(CO)CCN(Cc3ccc4c(c3)CCO4)CC2)cc1`, the “hERG current change (%, negative = inhibition) at 10uM” value is given as -65.7%.

Consider `Cc1ccc(CN2CCCCC2C(=O)Nc2ccc(Oc3cccnc3)cc2)o1` (stereo not drawn), for which the “hERG current change (%, negative = inhibition) at 10uM” value is -19.4%. In the case of `CCc1c(C)nc(SCC(=O)Nc2cccc(Br)c2)[nH]c1=O`, the “hERG current change (%, negative = inhibition) at 10uM” value was 16.3%.

As for `Cc1cccc2c1cnn2C(=O)CCC(=O)N1CCC(C)CC1`, the “hERG current change (%, negative = inhibition) at 10uM” value was found to be -14.1%. The same measure for `C/C(=N/NC(=O)CNC(=O)C1COc2ccccc2O1)c1ccc([N+](=O)[O-])cc1` (stereo not drawn): -64.7%; for `Cc1c(Cl)c([N+](=O)[O-])nn1CCCC(=O)Nc1c(Cl)cccc1Cl`: -8.29%; for `COc1ccc(C2=NN(C(=O)CCC(=O)O)C(c3ccc(Br)cc3)C2)cc1` (stereo not drawn): 29.9%. Next, `CCN(CC(=O)Nc1ccc(NC(C)=O)cc1)C(=O)COc1ccc2ccccc2c1`: -10.1%; `O=C(NC1CCN(CC(=O)N(c2ccccc2)c2ccccc2)CC1)c1ccc([N+](=O)[O-])cc1`: -78%.

`COc1ccc(Cl)cc1NC(=O)NCC1CCN(Cc2ccccc2F)CC1`: the “hERG current change (%, negative = inhibition) at 10uM” value is recorded as -37.7%.

For `Cc1ccc(C)c(/C=N/NC(=S)NC(C)C)c1`, the “hERG current change (%, negative = inhibition) at 10uM” value is recorded as 30.3%.

As for `Cc1nnc(NC(=O)CSc2nc3c(c(=O)n(C)c(=O)n3C)n2C(C)C)s1`, the “hERG current change (%, negative = inhibition) at 10uM” value came out at -0.769%.

`COc1cc(OC)c(OC)cc1CN1CCCC(C(=O)c2sccc2C)C1` (stereo not drawn): the “hERG current change (%, negative = inhibition) at 10uM” value was -63.4%. Next, `Cc1sc(NC(=S)NC(=O)c2ccc(C(C)(C)C)cc2)c(C#N)c1C`: 6.48%; `CCN(Cc1ccccc1)C(=O)COC(=O)c1cc(S(=O)(=O)Nc2c(C)n(C)n(-c3ccccc3)c2=O)ccc1C`: -74.9%.

On to `Cc1ccc(C(C)C)c(OCc2nn(CC(=O)c3ccc(OC(F)F)cc3)c3[n+]2CCCCC3)c1.[Br-]`, for which the “hERG current change (%, negative = inhibition) at 10uM” value is on record as -72.5%.

With `Cc1ccc(NC(=O)CSCC(=O)NC2(C)CCS(=O)(=O)C2)cc1` (stereo not drawn), the “hERG current change (%, negative = inhibition) at 10uM” value was 5.44%. The same measure for `Cc1cccc(C)c1-n1nnnc1C1(Nc2ccccc2)CCCCC1`: -4.36%; for `Cc1nc(N2CCN(C(=O)CCC(=O)O)CC2)c2c(C)c(C)sc2n1`: -1.2%. For the compound `Cc1ccccc1CC1(CO)CCCN(Cc2ccccc2Cl)C1` (stereo not drawn), the “hERG current change (%, negative = inhibition) at 10uM” value is recorded as -25.6%. With `CCOC(=O)c1c(NCC(C)C)c2ccccc2[nH]c1=O`, the “hERG current change (%, negative = inhibition) at 10uM” value is given as -1.01%. For `Cc1ccc(CNC(=O)CCCOc2cc(=O)n(C)c3ccccc23)o1`, the “hERG current change (%, negative = inhibition) at 10uM” value is on record as -17.9%. For the compound `O=C(O)C1CCCCC1C(=O)NCCc1ccncc1` (stereo not drawn), the “hERG current change (%, negative = inhibition) at 10uM” value is given as 1.96%.

Consider `CN(C)CCCO/N=C(\c1ccccc1)c1ccncc1.O=C([O-])C(=O)[O-]`, for which the “hERG current change (%, negative = inhibition) at 10uM” value was 5.25%.

On to `Cn1c(=O)n(C)c2cc([N+](=O)[O-])c(N3CCN(CCO)CC3)cc21`, for which the “hERG current change (%, negative = inhibition) at 10uM” value is listed as 24.9%. The same measure for `O=C(COc1cccc2c1CCN(Cc1ccc(Cl)cc1)C2=O)N1CCOCC1`: -60.2%; for `CC(=O)c1cccc(CN2CCC(C(=O)Nc3cccc(-c4ccn[nH]4)c3)CC2)c1`: -3.45%; for `CCN1CCN(C(c2ccccc2)c2nnnn2Cc2ccc(OC)cc2)CC1.Cl` (stereo not drawn): 10.7%.

As for `COc1ccc(C(=O)N/C(=C\c2ccc3c(c2)OCO3)C(=O)N2CCOCC2)cc1`, the “hERG current change (%, negative = inhibition) at 10uM” value is 19.6%. For the compound `Cn1c(=O)c2c(nc(CN3CCN(c4ccccc4)CC3)n2CCN2CCOCC2)n(C)c1=O`, the “hERG current change (%, negative = inhibition) at 10uM” value is reported as -21.7%. On to `COC(=O)c1ccccc1S(=O)(=O)N1CCC(C(=O)OC(C)C(=O)Nc2ccc(NC(C)=O)cc2)CC1` (stereo not drawn), for which the “hERG current change (%, negative = inhibition) at 10uM” value was -14.6%.

On to `CN1CCN(c2oc(-c3ccc([N+](=O)[O-])cc3)nc2C#N)CC1`, for which the “hERG current change (%, negative = inhibition) at 10uM” value is reported as -66.1%. With `COc1ccc(NC(=O)CNc2cc(S(=O)(=O)N3CCOCC3)ccc2NCC2CCCO2)cc1` (stereo not drawn), the “hERG current change (%, negative = inhibition) at 10uM” value amounted to -18.3%. Next, `Br.c1ccc(-c2ccccc2OCc2nnc3n2CCC3)cc1`: 16.3%; `CCCC(=O)N(CCN1CCOCC1)c1nc2c(OCC)cccc2s1.Cl`: 9.08%; `CC(=NCCc1c[nH]c2ccccc12)c1c(O)n(Cc2ccccc2)c(=O)[nH]c1=O`: 0.859%. Next, `CCn1c2ccccc2c2cc(CC(N)=O)ccc21`: 5.3%; `COC(=O)c1ccc(C)c(NC(=O)CCc2ccc(OC)c(OC)c2)c1`: 6.37%. Take `Cc1ccccc1CS(=O)(=O)CCC(=O)NCCCN1CCOCC1`: the “hERG current change (%, negative = inhibition) at 10uM” value is -10.6%.

Turning to `CCO[C@H]1c2c(ccc3ccc(=O)oc23)OC(C)(C)[C@@H]1O`, the “hERG current change (%, negative = inhibition) at 10uM” value was 20.9%.

As for `O=[N+]([O-])c1cc(-c2nnc(Nc3ccccc3)c3ccccc23)ccc1N1CCOCC1`, the “hERG current change (%, negative = inhibition) at 10uM” value is -26.3%. The same measure for `O=C(NCc1ccc(C(F)(F)F)cc1)C1CC(c2ccccc2[N+](=O)[O-])=NO1` (stereo not drawn): -46.1%; for `COc1ccc(N2C(=S)N(C(=O)c3ccccc3)C(=Nc3ccccc3)C2=Nc2ccccc2)cc1`: -3.16%. As for `Cc1ccc(S(=O)(=O)Nc2ccc3c(c2)nc(CCN2CCN(c4ccccn4)CC2)n3C)cc1`, the “hERG current change (%, negative = inhibition) at 10uM” value is reported as -84.6%. For the compound `CC(Sc1nnc(-c2cccs2)n1-c1ccccc1)C(=O)NCc1ccco1` (stereo not drawn), the “hERG current change (%, negative = inhibition) at 10uM” value was -79.4%. Next, `COc1ccc(C2=NS(=O)(=O)N(C)C(C(=O)NCc3cccs3)=C2)cc1OC`: -53.9%. The same measure for `Cc1ccc(S(=O)(=O)Cn2nnnc2CN2CCN(Cc3ccc4c(c3)OCO4)CC2)cc1`: -28.7%. Next, `CN1CCN(S(=O)(=O)c2ccc(NC(=O)c3cccs3)cc2)CC1`: -11.3%; `COc1ccc(CC(=O)N2CCN(c3ccccn3)CC2)cc1OC`: 8.9%.

As to `O=C(Nc1ccc(Cl)cc1)N1CCCN(Cc2ccc(F)cc2)C1`, the “hERG current change (%, negative = inhibition) at 10uM” value is on record as -75.4%. Take `Cc1ccc(N2CC(NS(=O)(=O)c3cc(F)ccc3F)CC2=O)cc1C` (stereo not drawn): the “hERG current change (%, negative = inhibition) at 10uM” value is -6.74%.

Turning to `CCN(CC)Cc1c(C(=O)N/N=C/c2ccco2)nnn1-c1nonc1N`, the “hERG current change (%, negative = inhibition) at 10uM” value was -14.3%. On to `COc1ccc(CN2CCC(N3CC(C)OC(C)C3)CC2)c(OC)c1.O=C(O)C(=O)O` (stereo not drawn), for which the “hERG current change (%, negative = inhibition) at 10uM” value is given as -1.98%. Next, `COc1ccc(C(=O)N/C(=C\c2ccco2)C(=O)NCc2ccco2)cc1`: -19.7%. The same measure for `CCc1ccc(NC(=O)N(CCCN2CCOCC2)Cc2cccs2)cc1`: -52.8%.

As to `O=C(OCCCc1cc2ccccc2c(=O)o1)c1ccc(F)cc1`, the “hERG current change (%, negative = inhibition) at 10uM” value is listed as -37.9%.

With `CCOC(=O)N1CCC(NC(=O)CSCc2nc(-c3ccccc3Cl)oc2C)CC1`, the “hERG current change (%, negative = inhibition) at 10uM” value is -19.5%.

In the case of `Cc1ccc(CCNC(=O)CNC(=S)N(Cc2ccccc2)Cc2cccnc2)cc1`, the “hERG current change (%, negative = inhibition) at 10uM” value is given as -55%. Consider `Cc1cccc(-c2cc3nc4c(c(N5CCC6(CC5)OCCO6)n3n2)CCCC4)c1`, for which the “hERG current change (%, negative = inhibition) at 10uM” value is 10.2%. Take `COc1ccc(CN2CCC(C)CC2)cc1OCc1ccccc1`: the “hERG current change (%, negative = inhibition) at 10uM” value is recorded as -49.6%. With `CCc1ccccc1NC1c2ccccc2C(=O)N1c1cc(C)ccn1` (stereo not drawn), the “hERG current change (%, negative = inhibition) at 10uM” value worked out at -1.18%. The same measure for `COc1ccccc1Nc1c2c(nc3ccccc13)CCC2`: -45.6%. The same measure for `Cc1nnsc1C(=O)N1CCCC(N2CCN(c3cccc(C(F)(F)F)c3)CC2)C1` (stereo not drawn): -26.8%.
